From PubChem BioAssay (EPA / NIEHS)
Records with an inconclusive call do not appear. Active and inactive are the calls of the source. How the source made its calls, unless noted: active means hit-call score of the fitted dose curve at least 0.9, where 1 is the maximum; inconclusive means response in the unintended direction; inactive means score below 0.9.

What was measured:
[1] = biological target: human Ephrin type-A Receptor 1 (EphA1), EPHA1 (gene 2041) (UniProt P21709); assay: NVS_ENZ_hEphA1: NovaScreen (NVS) Enzymatic Assay for human Ephrin type-A Receptor 1 (EphA1) (AID 2283158);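 further: activity is signal loss versus DMSO meaning EphA1 kinase inhibition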
Chain of human Ephrin type-A Receptor 1 (EphA1), EPHA1 (gene 2041) (P21709 whole entry, looked up): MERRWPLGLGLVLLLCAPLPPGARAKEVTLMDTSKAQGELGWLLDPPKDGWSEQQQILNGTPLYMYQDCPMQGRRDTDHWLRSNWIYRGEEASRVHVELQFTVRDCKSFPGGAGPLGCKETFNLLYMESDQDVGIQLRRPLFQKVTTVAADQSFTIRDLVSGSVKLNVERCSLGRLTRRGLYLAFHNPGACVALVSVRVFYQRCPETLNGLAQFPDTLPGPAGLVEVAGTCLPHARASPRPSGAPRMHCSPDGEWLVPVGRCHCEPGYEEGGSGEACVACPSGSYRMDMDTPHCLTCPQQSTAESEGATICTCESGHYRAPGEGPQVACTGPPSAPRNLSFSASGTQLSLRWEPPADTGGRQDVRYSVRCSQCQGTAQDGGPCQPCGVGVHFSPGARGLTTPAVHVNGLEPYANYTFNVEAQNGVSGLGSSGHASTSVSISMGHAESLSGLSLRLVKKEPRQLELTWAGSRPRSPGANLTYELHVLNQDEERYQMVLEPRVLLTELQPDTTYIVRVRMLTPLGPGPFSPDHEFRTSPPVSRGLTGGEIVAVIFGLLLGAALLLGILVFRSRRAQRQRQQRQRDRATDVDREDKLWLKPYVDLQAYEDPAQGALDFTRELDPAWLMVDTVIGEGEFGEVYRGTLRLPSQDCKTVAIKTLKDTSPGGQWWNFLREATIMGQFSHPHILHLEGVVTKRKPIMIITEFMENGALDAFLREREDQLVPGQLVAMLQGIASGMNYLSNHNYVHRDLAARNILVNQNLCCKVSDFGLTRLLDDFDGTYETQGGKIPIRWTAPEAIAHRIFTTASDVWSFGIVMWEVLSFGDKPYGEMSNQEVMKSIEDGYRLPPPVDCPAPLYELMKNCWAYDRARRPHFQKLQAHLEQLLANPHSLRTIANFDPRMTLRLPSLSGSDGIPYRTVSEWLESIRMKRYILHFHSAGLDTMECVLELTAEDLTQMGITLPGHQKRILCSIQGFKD
Summary of the method: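 Cell-free kinase activity with recombinant protein, 1 hour after dosing; product separated by electrophoretic mobility shift, fluorescence read. Primary screen at 25 uM in duplicate; hits run as concentration-response up to 50 uM, relative to DMSO.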

[2] = biological target: human CYP2C9, CYP2C9 (gene 1559) (UniProt P11712); assay: NVS_ADME_hCYP2C9: NovaScreen (NVS) CYP450-related Enzyme Activity (ADME) Assay for human CYP2C9 (AID 2283108)
Chain of human CYP2C9, CYP2C9 (gene 1559) (P11712 whole entry, looked up): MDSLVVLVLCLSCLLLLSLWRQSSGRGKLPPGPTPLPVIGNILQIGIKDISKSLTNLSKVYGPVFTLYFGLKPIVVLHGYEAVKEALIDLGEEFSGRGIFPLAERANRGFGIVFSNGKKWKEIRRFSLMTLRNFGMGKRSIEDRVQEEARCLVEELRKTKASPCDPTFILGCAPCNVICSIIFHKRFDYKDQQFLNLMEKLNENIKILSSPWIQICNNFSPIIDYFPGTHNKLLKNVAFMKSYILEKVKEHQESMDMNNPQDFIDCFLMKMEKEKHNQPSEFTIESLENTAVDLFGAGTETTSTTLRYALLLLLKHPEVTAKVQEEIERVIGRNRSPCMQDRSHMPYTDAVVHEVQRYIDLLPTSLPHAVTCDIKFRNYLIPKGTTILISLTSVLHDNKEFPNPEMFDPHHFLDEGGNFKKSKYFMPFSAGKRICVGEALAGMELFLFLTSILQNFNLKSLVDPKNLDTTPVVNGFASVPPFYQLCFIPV
Summary of the method: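 Cell-free assay of recombinant human CYP2C9 produced in Sf9 cells, with enzyme activity read by fluorescence intensity 0.75 h after compound addition. Loss of signal versus an acetonitrile negative control indicates inhibition. Primary screen used 10 uM in duplicate; actives were retested in concentration series.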

[3] = biological target: Mitogen-activated protein kinase 3 (Homo sapiens) (UniProt P27361); assay: NVS_ENZ_hMAPK3: NovaScreen (NVS) Enzymatic Assay for human Mitogen-Activated Protein Kinase 3 (MAPK 3) (AID 2283177)
Chain of Mitogen-activated protein kinase 3 (Homo sapiens) (P27361 whole entry, looked up): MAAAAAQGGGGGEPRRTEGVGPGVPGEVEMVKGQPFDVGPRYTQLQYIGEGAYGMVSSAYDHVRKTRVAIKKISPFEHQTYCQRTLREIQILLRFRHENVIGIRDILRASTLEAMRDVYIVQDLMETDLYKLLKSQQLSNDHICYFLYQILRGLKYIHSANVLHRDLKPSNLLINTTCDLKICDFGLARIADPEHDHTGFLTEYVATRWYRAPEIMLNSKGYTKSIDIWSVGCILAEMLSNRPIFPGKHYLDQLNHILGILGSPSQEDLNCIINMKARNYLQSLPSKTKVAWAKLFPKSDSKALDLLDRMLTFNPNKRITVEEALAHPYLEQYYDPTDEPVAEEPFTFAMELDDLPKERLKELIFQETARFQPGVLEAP
Summary of the method: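 Cell-free enzymatic assay with recombinant protein and specific substrate; fluorescence and electrophoretic mobility shift read-out 1 h after dosing. Primary screen duplicate at 25 uM; actives then run in concentration-response up to 50 uM, loss of signal versus DMSO.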

[4] = biological target: Cytochrome P450 2C19 (Homo sapiens) (UniProt P33261); assay: NVS_ADME_hCYP2C19: NovaScreen (NVS) CYP450-related Enzyme Activity (ADME) Assay for human CYP2C19 (AID 2283113);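 further: potency for inhibition seen as loss of fluorescent signal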
Summary of the method: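 Cell-free recombinant human CYP2C19 from insect cells, fluorescent substrate; activity read by fluorescence intensity 1 h after dosing. Primary screen in duplicate at 10 uM; actives retested in concentration series. Signal loss versus acetonitrile negative control.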

[5] = biological target: Cytochrome P450 3A4 (Homo sapiens) (UniProt P08684); assay: NVS_ADME_hCYP3A4: NovaScreen (NVS) CYP450-related Enzyme Activity (ADME) Assay for human CYP3A4 (AID 2283110)
Chain of Cytochrome P450 3A4 (Homo sapiens) (P08684 whole entry, looked up): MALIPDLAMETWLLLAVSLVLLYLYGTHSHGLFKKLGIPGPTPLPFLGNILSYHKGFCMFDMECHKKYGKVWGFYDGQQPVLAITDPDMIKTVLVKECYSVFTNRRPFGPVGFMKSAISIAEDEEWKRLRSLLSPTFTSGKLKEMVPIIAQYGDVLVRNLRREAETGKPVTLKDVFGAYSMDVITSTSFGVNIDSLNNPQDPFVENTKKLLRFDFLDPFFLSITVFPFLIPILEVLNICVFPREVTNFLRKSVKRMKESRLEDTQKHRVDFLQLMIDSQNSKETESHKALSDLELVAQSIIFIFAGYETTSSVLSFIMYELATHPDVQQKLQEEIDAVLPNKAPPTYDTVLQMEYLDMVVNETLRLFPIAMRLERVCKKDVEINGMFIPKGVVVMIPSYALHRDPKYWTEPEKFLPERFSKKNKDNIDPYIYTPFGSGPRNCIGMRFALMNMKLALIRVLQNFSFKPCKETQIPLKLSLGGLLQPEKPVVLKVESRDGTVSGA
Summary of the method: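 Cell-free assay using insect-cell-expressed human CYP3A4 with a fluorogenic substrate; fluorescence intensity was read 0.33 hour after dosing. Loss of signal relative to acetonitrile vehicle indicated inhibition. Primary single-concentration screen at 10 uM, in duplicate, then concentration series.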

[6] = biological target: rat CYP2A1, Cyp2a1 (gene 24894) (UniProt P11711); assay: NVS_ADME_rCYP2A1: NovaScreen (NVS) CYP450-related Enzyme Activity (ADME) Assay for rat CYP2A1 (AID 2283114; active means hit-call score of the fitted dose curve at least 0.9, where 1 is the maximum; inactive means score below 0.9)
Chain of rat CYP2A1, Cyp2a1 (gene 24894) (P11711 whole entry, looked up): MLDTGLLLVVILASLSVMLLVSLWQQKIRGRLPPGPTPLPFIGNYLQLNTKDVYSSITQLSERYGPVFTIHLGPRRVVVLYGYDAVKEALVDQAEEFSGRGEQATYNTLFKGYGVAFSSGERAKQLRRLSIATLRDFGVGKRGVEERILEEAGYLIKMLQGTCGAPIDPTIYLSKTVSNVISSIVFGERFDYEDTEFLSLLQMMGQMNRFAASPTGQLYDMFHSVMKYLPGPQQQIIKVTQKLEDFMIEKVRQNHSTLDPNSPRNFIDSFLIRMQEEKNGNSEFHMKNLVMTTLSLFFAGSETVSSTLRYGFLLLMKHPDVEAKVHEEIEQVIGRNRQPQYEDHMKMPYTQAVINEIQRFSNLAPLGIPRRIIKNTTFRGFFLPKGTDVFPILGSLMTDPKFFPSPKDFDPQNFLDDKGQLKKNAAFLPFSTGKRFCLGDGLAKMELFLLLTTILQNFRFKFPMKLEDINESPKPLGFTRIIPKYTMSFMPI
Summary of the method: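 Recombinant rat CYP2A1, cell-free, fluorogenic substrate turnover read by fluorescence intensity 0.75 h after dosing. Primary screen at 10 uM in duplicate; actives rerun as concentration-response up to 20 uM; loss of signal versus acetonitrile control.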

[7] = biological target: rat CYP2C13, Cyp2c13 (gene 171521) (UniProt P20814); assay: NVS_ADME_rCYP2C13: NovaScreen (NVS) CYP450-related Enzyme Activity (ADME) Assay for rat CYP2C13 (AID 2283121)
Chain of rat CYP2C13, Cyp2c13 (gene 171521) (P20814 whole entry, looked up): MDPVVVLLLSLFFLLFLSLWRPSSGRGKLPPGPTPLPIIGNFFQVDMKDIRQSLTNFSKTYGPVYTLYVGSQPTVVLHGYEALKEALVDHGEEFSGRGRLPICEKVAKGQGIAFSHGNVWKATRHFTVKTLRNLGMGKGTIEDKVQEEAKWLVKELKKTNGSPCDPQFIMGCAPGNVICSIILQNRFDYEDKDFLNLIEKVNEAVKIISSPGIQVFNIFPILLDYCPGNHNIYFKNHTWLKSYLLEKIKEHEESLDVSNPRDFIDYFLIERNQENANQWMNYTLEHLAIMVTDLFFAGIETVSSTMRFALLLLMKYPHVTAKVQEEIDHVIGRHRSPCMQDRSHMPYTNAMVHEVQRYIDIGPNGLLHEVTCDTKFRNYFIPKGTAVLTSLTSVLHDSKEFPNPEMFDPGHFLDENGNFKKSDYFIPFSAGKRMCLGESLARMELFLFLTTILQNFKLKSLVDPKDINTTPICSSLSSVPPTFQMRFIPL
Summary of the method: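 Recombinant rat CYP2C13 with fluorogenic substrate, 0.75 h cell-free incubation; primary screen in duplicate at 10 uM, actives followed in concentration series. Fluorescence loss relative to acetonitrile control indicates inhibition.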

[8] = biological target: human Beta-secretase (BACE), BACE1 (gene 23621) (UniProt P56817); assay: NVS_ENZ_hBACE: NovaScreen (NVS) Enzymatic Assay for human Beta-secretase (BACE) (AID 2283140);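 further: hits are inhibitors that reduce fluorescent substrate signal versus DMSO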
Chain of human Beta-secretase (BACE), BACE1 (gene 23621) (P56817 whole entry, looked up): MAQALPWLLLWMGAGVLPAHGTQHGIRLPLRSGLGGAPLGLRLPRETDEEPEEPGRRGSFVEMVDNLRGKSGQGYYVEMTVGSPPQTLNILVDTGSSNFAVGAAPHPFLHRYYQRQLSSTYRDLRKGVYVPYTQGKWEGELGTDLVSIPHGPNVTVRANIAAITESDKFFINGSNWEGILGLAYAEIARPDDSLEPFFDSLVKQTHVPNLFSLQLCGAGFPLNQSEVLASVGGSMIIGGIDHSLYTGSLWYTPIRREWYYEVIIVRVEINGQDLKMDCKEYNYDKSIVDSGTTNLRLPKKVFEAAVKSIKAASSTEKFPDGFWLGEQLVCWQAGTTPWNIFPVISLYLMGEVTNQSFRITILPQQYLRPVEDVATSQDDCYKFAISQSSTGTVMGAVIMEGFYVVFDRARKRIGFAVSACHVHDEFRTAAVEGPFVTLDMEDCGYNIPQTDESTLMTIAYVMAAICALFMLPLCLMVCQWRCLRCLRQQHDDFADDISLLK
Summary of the method: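 Recombinant BACE1 (SF9 extract) incubated with compound and fluorescent substrate, 1 h. Plates carried positive and DMSO negative controls. Initial single dose 25 uM, duplicate; confirmation by concentration series.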

[9] = biological target: human Caspase 5 (CASP5), CASP5 (gene 838) (UniProt P51878); assay: NVS_ENZ_hCASP5: NovaScreen (NVS) Enzymatic Assay for human Caspase 5 (CASP5) (AID 2283137)
Chain of human Caspase 5 (CASP5), CASP5 (gene 838) (P51878 whole entry, looked up): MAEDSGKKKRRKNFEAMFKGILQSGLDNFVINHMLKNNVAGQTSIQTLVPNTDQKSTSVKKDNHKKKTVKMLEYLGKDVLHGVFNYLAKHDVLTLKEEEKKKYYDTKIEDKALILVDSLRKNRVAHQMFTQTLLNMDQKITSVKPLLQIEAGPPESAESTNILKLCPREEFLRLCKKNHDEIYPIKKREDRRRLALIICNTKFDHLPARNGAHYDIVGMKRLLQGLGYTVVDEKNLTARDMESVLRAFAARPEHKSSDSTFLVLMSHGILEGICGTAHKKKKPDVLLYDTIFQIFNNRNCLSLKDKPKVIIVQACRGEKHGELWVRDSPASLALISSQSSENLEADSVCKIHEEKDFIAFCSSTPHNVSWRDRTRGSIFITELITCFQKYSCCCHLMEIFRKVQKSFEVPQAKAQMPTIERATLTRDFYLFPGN
Summary of the method: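 Cell-free protease assay with bacterially expressed CASP5 and a fluorescent substrate, measured at 2 h. Values fitted relative to DMSO as baseline, from concentration-response series topping at 50 uM.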

[10] = biological target: human Dual Specificity Protein Phosphatase 3 (DUSP3), DUSP3 (gene 1845) (UniProt P51452); assay: NVS_ENZ_hDUSP3: NovaScreen (NVS) Enzymatic Assay for human Dual Specificity Protein Phosphatase 3 (DUSP3) (AID 2283152);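 further: phosphatase activity of recombinant human DUSP3 on a fluorogenic substrate without cells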
Chain of human Dual Specificity Protein Phosphatase 3 (DUSP3), DUSP3 (gene 1845) (P51452 whole entry, looked up): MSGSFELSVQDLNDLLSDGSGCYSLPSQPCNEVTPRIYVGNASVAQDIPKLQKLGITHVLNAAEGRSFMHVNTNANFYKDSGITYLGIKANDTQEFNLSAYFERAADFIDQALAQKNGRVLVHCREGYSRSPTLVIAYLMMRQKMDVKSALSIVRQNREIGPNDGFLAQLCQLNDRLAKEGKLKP
Summary of the method: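 Cell-free assay with recombinant human DUSP3 and fluorogenic substrate, read by fluorescence intensity. Primary screen ran duplicate at 25 uM; actives followed up in concentration series; loss of signal versus DMSO scored.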

## C=CCOC(=O)CC(C)C
[1]
  outcome: inactive

## CC(C)=CCCC(C)O (stereo not drawn)
[2]
  outcome: inactive

## CCCCCCCCCCCCCC[P+](CCCC)(CCCC)CCCC
[3]
  AC50: 20.2 µM (active)

## Cc1cc(O)c(C(C)(C)C)cc1C(C)(C)C
[1]
  outcome: inactive

## C[C@]12CC[C@H]3C(=CCc4cc(O)ccc43)[C@@H]1CCC2=O
[4]
  AC50: 1.95 µM (active)

## COC(=O)c1ccc(C=O)cc1
[5]
  AC50: 0.00779 µM (active)

## CCCCCCCCn1sc(Cl)c(Cl)c1=O
[4]
  AC50: 8.26 µM (active)
[6]
  outcome: inactive
[7]
  outcome: inactive

## CCC(C)CO (stereo not drawn)
[8]
  outcome: inactive

## CC1=CC2C3C=CC(C3)C2C1C (stereo not drawn)
[9]
  AC50: 13.1 µM (active)

## CC1=CCC2C(=O)OC(=O)C2C1 (stereo not drawn)
[1]
  outcome: inactive

## O=C1C=CC(=O)N1c1ccc(Cc2ccc(N3C(=O)C=CC3=O)cc2)cc1
[9]
  AC50: 4.26 µM (active)
[1]
  outcome: inactive

## Cc1cc(=O)[nH]c(C(C)C)n1
[1]
  AC50: 9.31 µM (active)

## c1ccc(C[P+](c2ccccc2)(c2ccccc2)c2ccccc2)cc1
[4]
  AC50: 1.87 µM (active)

## O=C(c1ccccc1)c1ccc(O)cc1O
[10]
  AC50: 16.5 µM (active)
[1]
  outcome: inactive

## O=C1c2c(O)ccc(Nc3ccc(CCO)cc3)c2C(=O)c2c([N+](=O)[O-])ccc(O)c21
[4]
  AC50: 4.49 µM (active)
[9]
  AC50: 0.148 µM (active)
[8]
  AC50: 0.129 µM (active)
[10]
  AC50: 2.37 µM (active)

## Brc1nc2ccccc2s1
[1]
  outcome: inactive
